Screening results (PubChem BioAssay)
KCNQ2 enhance – enhances the rat KCNQ2 potassium channel. O88943. B-score at 10 µM. AID 2239. CHO-K1 KCNQ2, FluxOR thallium flux fluorescence; active compounds read high. 0.54% of 310,000 active;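 active = fluorescence ratio B-score at least 3 SD of library B-scores, with initial fluorescence B-score within 3 of them, cut at about 5.3 in these data; same plate scores as AID 2156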;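 note: B-score of peak minus minimum over baseline fluorescence ratio after K+ and Tl+ stimulus; positive B-score means potentiation of KCNQ2 with more thallium influx and brighter signal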
KCNQ2 inh – inhibitors of rat KCNQ2 potassium channel; O88943; 1.1% of 310,000 active; B-score at 10 µM; CHO-K1 KCNQ2, FluxOR thallium flux, 20 min; active compounds read low;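 active = fluorescence ratio B-score at most minus 3 library SDs, with starting brightness B-score within 2 library SDs, cut at about -5.5 in these data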
Kir21 confirm – confirmation of mouse Kir2.1 potassium channel inhibitors. shares compounds with KCNQ2 enhance. Kir2.1-expressing cells, FluxOR thallium flux fluorescence; active compounds read low. Tl flux remaining, % of negative control (active compounds read low), % at 10 µM. 41% of 2,300 active. AID 2032;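 active = Primary-screen hit whose thallium flux fell at least 3 control SD below untreated wells in both duplicates, with normal baseline fluorescence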;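 note: 0% = blank wells without stimulus and 100% = stimulated no-compound controls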
HEK293 ctr – alters thallium flux in parental HEK293 cells, Kir2.1 counter-screen. FluxOR signal as % of negative control (100 = no effect), % at 10 µM. 19% of 2,300 active. shares compounds with KCNQ2 enhance. FluxOR thallium flux fluorescence; 0% = unstimulated blank wells;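 active = dye signal at least 3 control SD above or below untreated wells in both duplicates, raw fluorescence within 3, either direction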;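 note: percent is based on the flux ratio of peak minus minimum fluorescence over baseline F0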
CHO-K1 Tl ctr – counter-screen for KCNQ2 potentiators: effect in parental CHO-K1 cells; FluxOR thallium flux fluorescence; zero = vehicle mean+3SD, 100% = vehicle-minus-blank window; shares compounds with KCNQ2 enhance; 43% of 1,200 active; activity increase over 3SD of controls, % at 10 µM; AID 2282;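 active = signal rise of at least 3 SD above the untreated control mean, in both duplicate wells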;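 note: counter screen of KCNQ2 potentiator hits so any rise reflects channel-independent effects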
KCNQ1 pot spec – selectivity of KCNQ2 potentiators: effect on human KCNQ1; shares compounds with KCNQ2 enhance; activation over 3SD threshold, % at 10 µM; 28% of 1,200 active; CHO KCNQ1 stable, FluxOR thallium flux fluorescence; beyond 3SD, as % of vehicle-control signal;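 active = fluorescence ratio rise of at least 3 SD of vehicle wells above their mean, in both replicate wells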;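 note: 0% = vehicle mean plus 3 SD and 100% = vehicle minus unstimulated blank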
KCNQ2 pot conf – rat KCNQ2 channel potentiator confirmation; shares compounds with KCNQ2 enhance; CHO-KCNQ2 cells, FluxOR thallium flux fluorescence; potentiation, less the hit threshold, % at 10 µM; 68% of 1,200 active;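 active = fluorescence ratio rising 3 SD or more over the vehicle control mean in both replicates, plus primary screen hit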;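 note: peak minus minimum thallium fluorescence divided by baseline after K/Tl stimulus; 0% = vehicle mean plus 3 SD and 100% = vehicle minus unstimulated blank difference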
Kir2-1 sel – selectivity of KCNQ2 potentiators: effect on mouse Kir2.1 | shares compounds with KCNQ2 enhance | activity over 3SD threshold, % at 10 µM | 2% of 1,200 active | HEK293 Kir2.1, FluxOR thallium flux fluorescence | AID 2345;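 active = fluorescence ratio rise of at least 3 SD above the vehicle-control mean, seen in both replicates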;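 note: 0% = vehicle mean plus 3 SD and 100% = vehicle minus no-stimulus blank window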
* = called active by the depositor; i = inactive; / = not tested or not shown. Hits are enriched below; roughly 1.6% of the tested compounds scored in any of these assays.

SMILES | KCNQ2 enhance | KCNQ2 inh | Kir21 confirm | HEK293 ctr | others
COc1ccc(NC(=O)NCCCN2CCC(Cc3ccccc3)CC2)cc1 | / | i | / | /
O=C(Nc1ccccc1N1CCCC1)C1CCN(S(=O)(=O)c2cccc(C(F)(F)F)c2)CC1 | / | i | / | /
CNCCC1Sc2ccccc2Oc2ccccc21 (stereo not given) | 0.93 | i | 42%* | i
CCN(CC)S(=O)(=O)c1ccc(C)c(NC(=O)COc2ccc(Cl)cc2Br)c1 | 0.05 | i | / | /
COc1cccc(C(=O)N=c2sc3cc(S(C)(=O)=O)ccc3n2C)c1 | 0.82 | i | / | /
Cc1ccc(CNC(=O)c2ccc(Cn3nc(C)c(Cl)c3C)o2)cc1 | / | i | 48%* | i
O=C(CSc1nc(O)cc(=O)n1-c1ccc(Cl)c(Cl)c1)Nc1ccc(Cl)cc1Cl | / | i | / | /
CCOC(=O)c1c(NC(=O)C2CC(Cl)=CCC2C(=O)O)sc2c1CCCCC2 (stereo not given) | / | i | / | /
Cc1cccc(-n2ncc3c2CCCC3NC(=O)C2(C(N)=O)CC2)c1C (stereo not given) | 0.59 | i | / | /
CNc1ccc(S(=O)(=O)NCC(=O)NCCCc2ccccc2)cc1[N+](=O)[O-] | / | i | / | /
O=C(O)c1ccc(-n2cccc2/C=C2/SC(=O)N(CC(=O)N3CCCC3)C2=O)cc1 | / | i | / | /
COc1ccc(/C(C)=N/Nc2ccc(C(=O)O)cc2)c(OC)c1 | / | i | / | /
CC1CN(C(=O)C2(C)CC2(Br)Br)CC(C)O1 (stereo not given) | 0.79 | i | / | /
Cc1ccc(NC(=O)c2ccc(Cn3cc(Cl)cn3)o2)c(C)c1 | / | i | 26%* | i
CCCC(=O)NC(Nc1ccccc1F)C(Cl)(Cl)Cl (stereo not given) | 0.26 | i | 58%* | 62%*
COc1cc(CNCCN2CCOCC2)ccc1OCc1ccc(Cl)cc1Cl | / | i | / | /
O=C(CSC1=NS(=O)(=O)c2ccccc2N1)N1CCCCC1 | / | i | / | /
CCCc1cnc(NCCNCC(O)COc2ccc(Cl)c(Cl)c2)nc1 (stereo not given) | / | i | 68%* | i
Cc1ccc(NC(=O)C2CCN(C(=O)c3ccc(F)cc3)CC2)nc1 | 1.7 | i | / | /
CC(OC(=O)CC1CCCCC1)C(=O)Nc1ccc(F)cc1 (stereo not given) | 0.34 | i | / | /
COc1ccccc1C(CC(=O)Nc1ccc(Cl)cc1)c1ccc(OC(C)C)cc1 (stereo not given) | / | i | / | /
O=C1N(CN2CCN(Cc3ccccc3)CC2)c2ccccc2C12OCCCO2 | / | i | / | /
CC(C)=CCc1cc([C@@H]2COc3c(ccc4c3C=CC(C)(C)O4)C2)c(O)cc1O | 6* | i | i | i | CHO-K1 Tl ctr=-7;KCNQ1 pot spec=-2;KCNQ2 pot conf=-25;Kir2-1 sel=-28
Cc1ccc(S(=O)(=O)N2c3ccccc3OCC2c2ccccc2)cc1 (stereo not given) | / | i | / | /
CC(C)(C)c1cc(Cl)ccc1OCCn1ccnc1 | 0.35 | i | / | /
SMILES | KCNQ2 enhance | KCNQ2 inh | Kir21 confirm | HEK293 ctr | others
COc1cc(N2N=C(c3ccccc3)CC2c2ccccc2)c(C=O)cc1C=O (stereo not given) | / | i | / | /
COc1ccc(NC(=O)Cc2ccc(Cl)c(Cl)c2)cn1 | / | i | / | /
CCOc1cccc(CNCc2cccnc2)c1OCc1ccccc1 | 1.3 | i | 45%* | i
CC(NS(=O)(=O)c1ccc(Br)s1)c1ccccc1 (stereo not given) | 0.04 | i | 50%* | i
O=C(CCN1C(=O)c2cccc3cccc(c23)C1=O)Nc1ccccc1 | 0.16 | i | / | /
CCOP(=O)(OCC)C(Nc1ccc(C(=O)O)cc1)c1ccccc1 (stereo not given) | 0.79 | i | / | /
